# Screening results as filed in PubChem.
# NPC1 prom act = activates the NPC1 promoter; AID 485313; Potency, µM (series often up to 9.22 µM), for the others: top-dose activation, hits mostly activators; Huh7 NPC1 promoter luciferase reporter, 24 h; 2.4% of 320,000 active; further: % of control where 0% means no effect; nearly all actives have a fitted effect of over 60% in size
#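 Cells: Huh7 expressing luciferase under the NPC1 promoter, 1500/well. Seeded 2 h, compound added, incubated 24 h at 37 °C. Luciferase reagent, 10 min ambient, then luminescence.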
# ELG1 genotox = genotoxicity induction in ELG1-luciferase HEK293T cells | HEK293T ELG1-luciferase reporter, luminescence, 16 h | Potency, µM (highest dose often 46 µM), without a hit: at the top dose activity change, positive = activation, usual class: activators | 1.3% of 330,000 active; further: % of control where 0% means no effect; nearly all actives have a fitted effect of over 60% in size
#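 DMSO vehicle served as control against compound-treated ELG1-luciferase HEK293T cells; exposure lasted 16 hr at 37 °C and 5% CO2, followed by ONE-Glo luminescence detection after 30 min.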
# Rab9 promoter act = activates the Rab9 promoter; 2.8% of 320,000 active; Huh7 Rab9 promoter-luciferase reporter, luminescence, 24 h; Potency, µM (series often up to 9.22 µM), for the others: at the top dose activation, negative = inhibition, actives largely listed as activators; further: % of control where 0% means no effect; nearly all actives have a fitted effect of over 60% in size
#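 Using Huh7 cells stably transfected with Rab9 promoter–luciferase, compounds were incubated 24 h at 37 °C, 5% CO2; luciferase luminescence was read 10 min after reagent addition.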
# KinaseGlo FLuc = counter-screen: inhibitors of Kinase-Glo firefly luciferase; 0.28% of 200,000 active; Q27757; Kinase-Glo luciferase, ATP luminescence, 8 min; Potency, µM (doses to about 38.3 µM), inactives show top-dose activity change, negative = inhibition, hits mostly inhibitors; further: on the % scale 0 is the no-effect control and ±100 the full control effect; nearly all actives have a fitted effect of over 60% in size
#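 Inhibition of Kinase-Glo luciferase light generation was assessed at 10 uM ATP in pH 7.2 imidazole buffer, with luminescence measured after eight minutes at ambient temperature.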
# FLuc modulator = inhibits or activates purified firefly luciferase, miR-21 counter-screen; Potency, µM (series often up to 57.5 µM), without a hit: at the top dose activity change, negative = inhibition, most hits filed as inhibitors; purified FLuc, Km substrates, luminescence inhibition; AID 588342; 6.9% of 360,000 active;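 further: plate controls were vehicle for no effect and reference inhibitor for full effect; nearly all actives have a fitted effect of over 55% in size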
# Target sequence (P08659 whole entry, looked up): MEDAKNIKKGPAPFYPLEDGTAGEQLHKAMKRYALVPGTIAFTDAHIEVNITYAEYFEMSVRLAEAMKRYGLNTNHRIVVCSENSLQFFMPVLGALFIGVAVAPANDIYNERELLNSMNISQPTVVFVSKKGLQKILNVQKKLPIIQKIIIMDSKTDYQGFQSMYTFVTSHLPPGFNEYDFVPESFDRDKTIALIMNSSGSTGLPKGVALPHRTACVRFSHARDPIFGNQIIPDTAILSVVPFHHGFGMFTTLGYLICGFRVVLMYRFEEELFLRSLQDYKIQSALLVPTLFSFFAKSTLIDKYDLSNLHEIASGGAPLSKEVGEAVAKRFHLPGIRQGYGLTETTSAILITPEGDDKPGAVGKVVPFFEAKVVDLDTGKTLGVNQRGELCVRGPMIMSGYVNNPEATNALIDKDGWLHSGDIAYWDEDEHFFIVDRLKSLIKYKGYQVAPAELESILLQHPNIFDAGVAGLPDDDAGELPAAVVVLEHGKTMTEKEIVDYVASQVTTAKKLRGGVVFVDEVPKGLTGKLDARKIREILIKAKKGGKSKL
#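 Purified P. pyralis luciferase, 10 nM final, with Km-level 10 uM D-luciferin and 10 uM ATP in 50 mM Tris acetate pH 7.5, 10 mM Mg acetate, 0.01% Tween-20, 0.05% BSA; 6-point qHTS titration about 60 µM downward; luminescence read.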
# SMN2 splice up = increases expression of the SMN2 splice variant. HEK293 SMN2-luciferase splicing reporter, luminescence, 30-36 h. Potency, µM (doses to about 46.1 µM), inactives show at the top dose activity change, positive = activation, hits mostly activators. 2.8% of 210,000 active. AID 1458; further: % of control where 0% means no effect; nearly all actives have a fitted effect of over 55% in size
#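 HEK293 cells carry an SMN2 minigene-luciferase reporter in which exon 7 inclusion puts luciferase in frame. Cells were seeded at 2000 cells/well, attached for 10-12 hours, then exposed to compounds for 30-36 hours at 37C before ONE-Glo luminescence.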
# An asterisk follows results filed as active; ? = inconclusive; . = not tested or not shown; [ ] = remark or other dose. Rows were chosen to be rich in hits. Some 7.5% of all compounds tested hit in one or more screens of this group. The call rests on the fitted dose curve; in most records, active means well fitted curve in the direction sought with a large enough effect; inconclusive means small, poorly fitted or top-dose-only effect, or another doubt; inactive means no such curve, though single readings can be large; an effect the other way counts as inactive or inconclusive. Potency means the concentration at half of the fitted maximal effect.
SMILES,NPC1 prom act,ELG1 genotox,Rab9 promoter act,KinaseGlo FLuc,FLuc modulator,SMN2 splice up
CN(CCCS(=O)(=O)[O-])c1ccc(/C=C/c2ccc3ccccc3[n+]2C)cc1,-4.7%,-0.6%,-3.4%,.,-11.3%,.
COc1cc(NC(=S)Nc2ccc3c(c2)OCCO3)cc(OC)c1OC,4.9%,10.7%,14.3%,.,-18.9%,.
c1ccc(-c2ccc(-c3ccccn3)s2)nc1,?,?,3.98µM*,.,1.51µM*,.
CCN(CC)C(=O)c1sc2c(c1C)c(=O)n(-c1ccc(C)c(C)c1)c(=O)n2Cc1cc(=O)n2ccccc2n1,.,.,.,.,-0.7%,.
Cc1cccc(C(=O)N2CCc3cc(CNC(=O)c4ccc(Br)o4)ccc32)c1,.,.,.,.,2.6%,.
Cc1nc(C)c(C(=O)Nc2cccc(Cl)c2)o1,7.3%,-1.9%,1.3%,-2.4%,-17.2%,3.5%
O=C(Nc1nc2ccccc2[nH]1)c1ccc(Cl)cc1,0.316µM*,?,0.316µM*,.,0.426µM*,.
O=C(NCc1ccccc1)C(c1ccco1)N(C(=O)c1ccccn1)c1ccccc1 (stereo not given),-4.3%,-10.6%,-1.2%,.,1.7%,.
O=C(/C=C/c1ccc(OCc2cccc(Cl)c2)cc1)N1CCOCC1,1.3%,-0.6%,4.5%,3.0%,?,-24.0%
CCOc1cc(/C=C(\C#N)C(=O)Nc2ccc(OC)cc2)ccc1OCc1cc(=O)n2nc(CC)sc2n1,.,.,.,.,0.2%,-2.7%
CC1Cc2ccccc2N1C(=O)COc1ccc2c(c1)OCO2 (stereo not given),3.16µM*,?,?,-0.5%,16.9µM*,?
Nc1ccc2nc(-c3cc(Cl)c(N)c(Cl)c3)[nH]c2c1,?,?,3.16µM*,?,6.01µM*,15.8µM*
Brc1ccc(-c2cnc(-c3cccs3)o2)cc1,?,?,3.98µM*,-3.4%,5.36µM*,?
COc1ccc(/C=N\NC(=O)/C(=C\Nc2nccc(C)n2)NC(=O)c2ccccc2)cc1,0.0%,-0.3%,-0.2%,-19.7%,15.1µM*,-7.2%
COCc1cc(=O)n2[nH]c(-c3cccc(Br)c3)cc2n1,28.8%,11.2µM*,21.7%,-1.0%,?,?
Cc1cc(C(=O)COc2ccc3ccc(=O)oc3c2)c(C)n1Cc1cccs1,5.5%,-1.7%,12.2%,-1.0%,?,-28.3%
O=C(COCC(=O)N/N=C/c1ccccc1F)N/N=C/c1ccccc1F,-0.4%,1.3%,12.7%,-5.4%,?,7.6%
O=C(NC1CCCC1)c1cc(-c2cccs2)on1,1.58µM*,9.2µM*,2µM*,-3.8%,4.78µM*,?
CCCCC(=O)OCC(=O)Nc1ccc(OC(F)F)cc1,0.4%,0.8%,8.1%,-3.3%,?,-15.6%
COc1ccccc1C(=O)Nc1ccccc1N1CCN(S(C)(=O)=O)CC1,-0.5%,-9.9%,-1.3%,0.7%,2.0%,?
Fc1ccccc1/C=N/Nc1nc2ccccc2o1,2.82µM*,?,2.24µM*,.,3.01µM*,.
Cc1sc2c(c1C)C(=O)NC(c1ccccc1F)N2 (stereo not given),27.4%,?,?,.,16.9µM*,.
CN(C)S(=O)(=O)Nc1ccc(-c2cn3ccsc3n2)cc1,.,.,.,.,26.9µM*,.
O=[N+]([O-])c1ccc(C(O)CSC(=S)N2CCCCC2)cc1 (stereo not given),2.82µM*,16.9%,25.3%,.,16.9µM*,.
COc1ccc(-c2nnc(SCC(=O)Nc3cc(OC)ccc3OC)nc2-c2ccc(OC)cc2)cc1,.,.,.,.,-6.0%,.
SMILES,NPC1 prom act,ELG1 genotox,Rab9 promoter act,KinaseGlo FLuc,FLuc modulator,SMN2 splice up
CCC(=O)Nc1ccc2c(c1)OCCO2,-4.8%,0.8%,0.0%,3.1%,-1.3%,-1.5%
O=C(CSCc1ccccc1)Nc1ccc(F)c(F)c1,24.4%,?,?,-0.9%,16.9µM*,?
CCN(C(=O)COC(=O)c1cc(OC)ccc1Br)C1CCS(=O)(=O)C1 (stereo not given),.,0.7%,.,.,.,.
COC(=O)N/N=C\c1c(C)nn(-c2ccccc2)c1Cl,?,?,?,-0.5%,15.1µM*,?
Cc1cc(C(=O)CN2C(=O)c3ccccc3S2(=O)=O)c(C)n1CC1CCCO1 (stereo not given),-47.9%,-17.6%,-42.1%,0.1%,7.57µM*,-68.0%
CC(=O)c1cccc(NC(=O)c2cnn(-c3ccccc3)c2C)c1,3.16µM*,?,3.98µM*,.,9.53µM*,.
CC(=O)c1ccc(N2CCN(C(=O)CCC(=O)Nc3ccc4nc(N5CCCCC5)cc(C)c4c3)CC2)cc1,.,.,.,.,?,0.0%
COc1cc(OC)c(-c2nc3ccccc3s2)cc1OC,9.9%,-3.8%,8.9%,-1.7%,12µM*,.
Cc1ccc(C(=O)c2ccc(C(F)(F)F)cc2)cc1,-2.3%,-2.0%,-1.8%,.,-1.1%,.
COc1ccc(-c2c(C)nn3c(-c4ccccc4)cc(-c4ccccc4)nc23)cc1,.,.,.,.,-0.1%,.
COc1ccccc1C(=O)COC(=O)c1ccccc1O,-10.5%,16.3%,13.4%,-1.2%,21.3µM*,4.7%
Clc1ncccc1-c1nc2ccccc2s1,26.3%,?,-2.4%,-8.1%,15.1µM*,.
CSc1nncn1/N=C/c1ccc([N+](=O)[O-])cc1,-6.0%,-0.2%,-4.1%,0.6%,-2.8%,8.0%
O=c1cc(-c2ccccc2)nc2cc(-c3ccc(Br)cc3)[nH]n12,?,3.0%,?,.,-15.6%,.
COc1cc(/C=N/NC(=O)Nc2cccc3nsnc23)cc(OC)c1OC,1.5%,-0.1%,7.0%,1.5%,-17.3%,0.3%
CC(C)C(=O)Nc1nc(-c2ccccc2)ns1,3.55µM*,?,2.82µM*,1.1%,15.1µM*,2.24µM*
C/C(CC(=O)Nc1ccccn1)=N\NC(=O)c1ccccc1,1.0%,3.7%,-1.6%,-1.6%,3.7%,?
Cc1[nH]c2ccccc2c1-c1nc2ccccc2[nH]1,23.6%,?,13.3%,-1.9%,26.9µM*,16.0%
COc1ccc2c(c1)C(=O)[C@@H](OC(=O)NCc1ccco1)[C@H](c1ccc(OC)c(Br)c1)O2,.,.,.,0.5%,.,-6.0%
COc1ccc(NC(=O)c2cnn(-c3ccccc3)c2C)cc1,2.51µM*,?,0.398µM*,.,3.79µM*,.
COc1cccc2sc3cc(C#Cc4ccccn4)ccc3c(=O)c12,.,8.1%,.,.,.,.
COc1ccc(-c2cc(C(=O)NNC(=S)NC(=O)c3c(-c4ccccc4)noc3C)[nH]n2)cc1,-3.7%,-7.6%,2.0%,2.1%,9.53µM*,-7.7%
O=C(Nc1ccc(NC(=O)c2ccc(Cl)cc2Cl)cc1)c1cccs1,-2.6%,15.1%,5.2%,.,-2.4%,.
COc1cc(Cl)c(C)cc1NC(=O)c1cn(C2CCCC2)c(=O)c2c1c1ccccc1n2C,.,.,.,.,2.6%,-4.9%
